RORgamma inh = qHTS for inhibitors of ROR gamma transcriptional activity. Nuclear receptor ROR-gamma (Mus musculus), P51450. Drosophila S2 Gal4-RORgamma UAS-luciferase reporter, 20 h. Potency, µM (doses to about 53.6 µM), for inactives: at the top dose activity change, negative = inhibition, usual class: inhibitors. 310,000 tested, 5.4% active; also: potency is read from the fitted curve at half-maximal effect; nearly all actives have a fitted effect of over 60% in size
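Stable Schneider cell line, Gal4 DNA-binding domain fused to ROR gamma, UAS-luciferase. Cmpd 1 hr RT → CuSO4 700 uM final → 20 hr RT → luciferase reagent 10 min → luminescence.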
VP16 counter = VP16 counterscreen qHTS for inhibitors of ROR gamma transcriptional activity; 310,000 tested, 3.5% active; Drosophila S2 Gal4-VP16 UAS-luciferase, luminescence, 20 h; Potency, µM (series often up to 53.6 µM), without a hit: at the highest dose activity, negative = inhibition, hits mostly inhibitors;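 also: Gal4-VP16 expression switched on by copper sulfate through the metallothionein promoter; potency is read from the fitted curve at half-maximal effect; nearly all actives have a fitted effect of over 50% in size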
GALK inh = qHTS Assay for Inhibitors of Human Galactokinase (GALK). Potency, µM (titrated, usually from 57.5 µM), without a hit: at the top dose activity change, negative = inhibition, hits mostly inhibitors. P51570. AID 1868, 2009. 270,000 tested, 0.007% active. Purified GALK, Kinase-Glo residual ATP luminescence; also: potency is read from the fitted curve at half-maximal effect
Target sequence (P51570 whole entry, looked up): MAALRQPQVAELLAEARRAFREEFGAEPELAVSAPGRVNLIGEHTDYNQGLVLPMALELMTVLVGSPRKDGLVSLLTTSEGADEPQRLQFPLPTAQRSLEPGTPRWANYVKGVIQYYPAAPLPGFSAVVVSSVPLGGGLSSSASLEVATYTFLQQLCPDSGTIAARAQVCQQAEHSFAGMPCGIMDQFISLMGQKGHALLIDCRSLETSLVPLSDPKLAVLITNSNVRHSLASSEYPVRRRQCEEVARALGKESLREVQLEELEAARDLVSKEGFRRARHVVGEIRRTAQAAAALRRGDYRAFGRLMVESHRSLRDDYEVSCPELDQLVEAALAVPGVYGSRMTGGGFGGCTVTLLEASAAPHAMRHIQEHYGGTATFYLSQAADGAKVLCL
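GALK at 5 nM final was combined with compound, 35 uM ATP and 100 uM galactose in HEPES pH8.0 with MgCl2 and DTT. The reaction ran one hour at room temperature before luminescent ATP detection.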
TrxR1 substrate = qHTS Assay for Substrates of Mammalian Selenoprotein Thioredoxin Reductase 1 (TrxR1): qHTS; Potency, µM (series often up to 114 µM), for inactives: at the highest dose activity change, negative = substrate turnover; Thioredoxin reductase 1, cytoplasmic (Rattus norvegicus), O89049; 390,000 tested, 0.01% active; purified TrxR1 substrate turnover, NADPH consumption readout; also: potency is read from the fitted curve at half-maximal effect; nearly all actives have a fitted effect of over 50% in size
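Rat TrxR1, dispensed at 90 nM, was prereduced with 400 uM NADPH (final) for 5 min at ~22 deg C, then incubated with compound 15 min before 400 uM selenite. A first-read NADPH fluorescence drop versus no-compound background flagged substrates.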
TrxR1 inh = qHTS Assay for Inhibitors of Mammalian Selenoprotein Thioredoxin Reductase 1 (TrxR1): qHTS. recombinant rTrxR1, NADPH fluorescence consumption, selenite substrate. AID 588453, 2011. Thioredoxin reductase 1, cytoplasmic (Rattus norvegicus), O89049. Potency, µM (titrated, usually from 114 µM), for the others: top-dose activity change, negative = inhibition, actives largely listed as inhibitors. 390,000 tested, 1% active; also: potency is read from the fitted curve at half-maximal effect; nearly all actives have a fitted effect of over 65% in size
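Rat TrxR1 (90 nM in the dispensed reagent) was pre-reduced with 400 uM NADPH for 5 min at room temperature, then incubated with compound for 15 min. After 400 uM selenite was added, NADPH fluorescence (Ex 340/Em 450 nm) was followed for 8 min.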
FBPA coupling cs = qHTS Assay for Inhibitors of Fructose-1,6-bisphosphate Aldolase from Giardia Lamblia: Coupling assay counterscreen | coupling enzyme system counterscreen, AmpLite Red fluorescence | activity change, negative = inhibition, % at 58.2 µM, hits read low | 290,000 tested, 0.67% active | AID 2472, 2010; in the data active = activity change below about -30%
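Counterscreen of the coupled detection system alone, without aldolase: glyceraldehyde-3-phosphate coupling enzymes plus AmpLite Red readout. Compounds at 57.5 uM final, 10 min RT preincubation, 20 min RT reaction, fluorescence 525/598 nm.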
An asterisk follows results filed as active; ? = inconclusive; nt = no result given; [ ] = dose if it differs, or a comment. Hits are enriched below; roughly 5.9% of the tested compounds scored in any of these assays. Unless noted, calls follow the shape of the dose curve; as a rule, active = well fitted curve in the direction sought with a large enough effect; inconclusive = small, poorly fitted or top-dose-only effect, or another doubt; inactive = no such curve, though single readings can be large; an effect the other way counts as inactive or inconclusive. % is scaled to controls: 0 for no effect and ±100 for the full control effect.

SMILES	RORgamma inh	VP16 counter	GALK inh	TrxR1 substrate	TrxR1 inh	FBPA coupling cs
O=C(NC(=S)NCc1ccccc1)C1CC1	6.31µM*	?	-0.6%	4.1%[57.1 µM]	17.7%[57.1 µM]	2.4
CCC(=O)N1CCc2cc(Br)cc(S(=O)(=O)N3CCCC(C(=O)Nc4ccc(OC)c(Cl)c4)C3)c21 (stereo not given)	nt	nt	nt	2.5%	11.8%	nt
Cn1c(=S)[nH]c2sc3c(c2c1=O)CCC(C(C)(C)C)C3 (stereo not given)	0.316µM*	1µM*	-0.5%	nt	nt	5.2
CON(c1nc(Cl)nc(N(C)C)n1)S(=O)(=O)c1ccc(C)cc1	-0.8%	-9.1%	1.0%	-6.5%	7.5%	4.8
CCCCC1(Br)C(=O)N(c2ccccc2)N(c2ccccc2)C1=O	nt	nt	nt	-3.4%	28.2µM*	nt
COc1ccc(CNc2nc3ccccc3n2CCN2CCOCC2)cc1	-8.8%	-3.0%	-2.5%	-9.0%	-3.5%	-1.2
CCOC(=O)c1c(-c2ccc(F)cc2)csc1NC(=O)CN1C(=O)NC2(CCCCC2C)C1=O (stereo not given)	?	?	2.1%	1.7%	11.8%	-3.1
COc1cnc(-c2ccccn2)nc1N(C)C	17.8µM*	?	-0.2%	2.0%	-0.7%	-9.5
CCN(C(=O)CN1C(=S)NC(C)(C)CC1C)c1ccc(C)c(C)c1 (stereo not given)	7.08µM*	?	8.7%	5.8%[57.1 µM]	10.4%[57.1 µM]	-1.7
CCNC(=S)NC1CC2CCCC(C1)N2CCc1ccccc1 (stereo not given)	-24.4%	-1.7%	-3.3%	6.7%	15.5%	-4.1
CCc1nnc(N/N=C/c2ccccc2F)n1N	11.2µM*	-2.3%	-1.3%	-12.4%	18.2%[57.1 µM]	-19.5
Cc1ccc(NC(=S)N=Nc2c(O)n(C)c3ccc(S(=O)(=O)N4CCOCC4)cc23)cc1C	0.708µM*	3.16µM*	nt	-2.4%	3.9%	-1.7
CCOC(=O)Nc1ccc2c(c1)N(C(=O)CCN1CCOCC1)c1ccccc1S2=O (stereo not given)	-119.0%	?	1.4%	1.6%	31.6µM*	4.0
CCN(CC(=O)Nc1sc2c(c1C#N)CCCC2)Cc1nc2ccccc2c(=O)[nH]1	5.62µM*	?	0.2%	5.8%[57.1 µM]	20.4%[57.1 µM]	0.2
O=C(COC(=O)CCC1CCCC1)Nc1cc(S(=O)(=O)N2CCOCC2)ccc1Cl	nt	nt	nt	-2.4%[57.1 µM]	-6.0%[57.1 µM]	nt
O=C(Nc1ncc([N+](=O)[O-])s1)c1ccc2c(c1)OCO2	1.78µM*	2.51µM*	12.5%	-7.5%	5.4%	-32.3*
C=CCC[C@@H](Cc1ccc(F)cc1)C(=O)OC[C@@H](Cc1c[nH]c2ccccc12)NC(=O)[C@H](CC=C)CC(=O)NCCO	nt	nt	nt	-9.7%	-1.5%	nt
COc1ccc(C2C=C(C34CC5CC(CC(C5)C3)C4)NC(=S)N2)cc1OC (stereo not given)	1.26µM*	1.58µM*	-0.7%	-10.1%	-11.2%	-0.8
C=CCOc1ccc(CN(C)Cc2nc3cc(C(F)(F)F)ccc3c(=O)[nH]2)cc1	7.08µM*	?	-1.4%	-9.2%	14.4%	-2.5
O=C(Cn1c(-c2cccs2)cc2cc(F)ccc21)N1CCN(c2cccc(Cl)c2)CC1	nt	nt	nt	51.0%	70.7%	nt
Cc1ccc(Oc2c(C(N)=O)cc([N+](=O)[O-])cc2[N+](=O)[O-])cc1	2.82µM*	2.51µM*	1.3%	-0.5%[57.1 µM]	?	-0.2
CCOc1cc(C)c(C(C)C)cc1S(=O)(=O)NCc1ccccn1	10µM*	10.6%	3.2%	1.2%[57.1 µM]	-7.6%[57.1 µM]	7.7
CSCCC(=O)Nc1nc(-c2ccccn2)cs1	12.6µM*	-18.1%	0.5%	12.8%[57.1 µM]	17.1%[57.1 µM]	2.7
CCOC(=O)c1cccc(NC(=O)CC2C(=O)N(c3ccc(F)cc3)C(=O)N2Cc2cccc(OC)c2)c1 (stereo not given)	nt	nt	nt	-7.8%	14.7%	nt

Assay outcomes: PubChem, National Center for Advancing Translational Sciences (NCATS)
